Results from publication doi:10.1101/2024.03.05.583629.

target: pT7_6His-AlfaTag-HOXD13 (human, UniProt P35453 263-343); experiment: PADIT-seq; conditions: dsDNA, one strand shown
Sequence (P35453 263-343): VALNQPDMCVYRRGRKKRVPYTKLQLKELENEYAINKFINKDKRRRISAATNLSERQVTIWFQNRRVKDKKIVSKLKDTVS

Row | Sequence | binding signal
1 | CTCGAGGATATCAAGATCTGGCCTCGGCGTTTTATGTGGAACCTCTAGCTAGCCGACTCACTATAGGGATAATCGCCCTGAGCAAAGACC | 2.96 ± 0.0773 log2FC
2 | CTCGAGGATATCAAGATCTGGCCTCGGCCTTTTAGCGGGAACCTCTAGCTAGCCGACTCACTATAGGGATAATCGCCCTGAGCAAAGACC | 0.142 ± 0.0994 log2FC
3 | CTCGAGGATATCAAGATCTGGCCTCGGCATTTTACGCGGAACCTCTAGCTAGCCGACTCACTATAGGGATAATCGCCCTGAGCAAAGACC | 2.16 ± 0.0812 log2FC
4 | CTCGAGGATATCAAGATCTGGCCTCGGCGCAATAAAAGGAACCTCTAGCTAGCCGACTCACTATAGGGATAATCGCCCTGAGCAAAGACC | 2.76 ± 0.0728 log2FC
5 | CTCGAGGATATCAAGATCTGGCCTCGGCGTTTTACACGGAACCTCTAGCTAGCCGACTCACTATAGGGATAATCGCCCTGAGCAAAGACC | 2.15 ± 0.0769 log2FC
6 | CTCGAGGATATCAAGATCTGGCCTCGGCTTGGTAAAAGGAACCTCTAGCTAGCCGACTCACTATAGGGATAATCGCCCTGAGCAAAGACC | 0.112 ± 0.0883 log2FC
7 | CTCGAGGATATCAAGATCTGGCCTCGGCGTCTTAAAAGGAACCTCTAGCTAGCCGACTCACTATAGGGATAATCGCCCTGAGCAAAGACC | 1.44 ± 0.067 log2FC
8 | CTCGAGGATATCAAGATCTGGCCTCGGCCATTTAAAAGGAACCTCTAGCTAGCCGACTCACTATAGGGATAATCGCCCTGAGCAAAGACC | 2.3 ± 0.0841 log2FC
9 | CTCGAGGATATCAAGATCTGGCCTCGGCACGTTAAAAGGAACCTCTAGCTAGCCGACTCACTATAGGGATAATCGCCCTGAGCAAAGACC | 1.42 ± 0.0726 log2FC
10 | CTCGAGGATATCAAGATCTGGCCTCGGCCTTTTAAGCGGAACCTCTAGCTAGCCGACTCACTATAGGGATAATCGCCCTGAGCAAAGACC | 0.916 ± 0.0855 log2FC
11 | CTCGAGGATATCAAGATCTGGCCTCGGCGTTTTATGAGGAACCTCTAGCTAGCCGACTCACTATAGGGATAATCGCCCTGAGCAAAGACC | 3.28 ± 0.127 log2FC
12 | CTCGAGGATATCAAGATCTGGCCTCGGCGTTTTATCTGGAACCTCTAGCTAGCCGACTCACTATAGGGATAATCGCCCTGAGCAAAGACC | 0.898 ± 0.106 log2FC
13 | CTCGAGGATATCAAGATCTGGCCTCGGCGTGCTAAAAGGAACCTCTAGCTAGCCGACTCACTATAGGGATAATCGCCCTGAGCAAAGACC | -0.142 ± 0.0902 log2FC
14 | CTCGAGGATATCAAGATCTGGCCTCGGCTTTTTAATAGGAACCTCTAGCTAGCCGACTCACTATAGGGATAATCGCCCTGAGCAAAGACC | 2.75 ± 0.0795 log2FC
15 | CTCGAGGATATCAAGATCTGGCCTCGGCACCTTAAAAGGAACCTCTAGCTAGCCGACTCACTATAGGGATAATCGCCCTGAGCAAAGACC | 0.52 ± 0.102 log2FC
16 | CTCGAGGATATCAAGATCTGGCCTCGGCAGCCTAAAAGGAACCTCTAGCTAGCCGACTCACTATAGGGATAATCGCCCTGAGCAAAGACC | -0.607 ± 0.118 log2FC
17 | CTCGAGGATATCAAGATCTGGCCTCGGCGTCGTAAAAGGAACCTCTAGCTAGCCGACTCACTATAGGGATAATCGCCCTGAGCAAAGACC | 2.57 ± 0.0709 log2FC
18 | CTCGAGGATATCAAGATCTGGCCTCGGCGATCCACGCGGAACCTCTAGCTAGCCGACTCACTATAGGGATAATCGCCCTGAGCAAAGACC | -1.01 ± 0.105 log2FC
19 | CTCGAGGATATCAAGATCTGGCCTCGGCTTTTTACGCGGAACCTCTAGCTAGCCGACTCACTATAGGGATAATCGCCCTGAGCAAAGACC | 2.08 ± 0.0867 log2FC
20 | CTCGAGGATATCAAGATCTGGCCTCGGCTTTTTAATTGGAACCTCTAGCTAGCCGACTCACTATAGGGATAATCGCCCTGAGCAAAGACC | 2.41 ± 0.0904 log2FC

Row | Sequence | binding signal
21 | CTCGAGGATATCAAGATCTGGCCTCGGCTTTTTACGGGGAACCTCTAGCTAGCCGACTCACTATAGGGATAATCGCCCTGAGCAAAGACC | 3.16 ± 0.0883 log2FC
22 | CTCGAGGATATCAAGATCTGGCCTCGGCATTTTAGAGGGAACCTCTAGCTAGCCGACTCACTATAGGGATAATCGCCCTGAGCAAAGACC | 1.43 ± 0.0957 log2FC
23 | CTCGAGGATATCAAGATCTGGCCTCGGCCTTTTAATCGGAACCTCTAGCTAGCCGACTCACTATAGGGATAATCGCCCTGAGCAAAGACC | 1.35 ± 0.0812 log2FC
24 | CTCGAGGATATCAAGATCTGGCCTCGGCAGCATAAAAGGAACCTCTAGCTAGCCGACTCACTATAGGGATAATCGCCCTGAGCAAAGACC | 0.863 ± 0.103 log2FC
25 | CTCGAGGATATCAAGATCTGGCCTCGGCCAGGTAAAAGGAACCTCTAGCTAGCCGACTCACTATAGGGATAATCGCCCTGAGCAAAGACC | 0.0831 ± 0.0976 log2FC
26 | CTCGAGGATATCAAGATCTGGCCTCGGCGTACTAAAAGGAACCTCTAGCTAGCCGACTCACTATAGGGATAATCGCCCTGAGCAAAGACC | 0.47 ± 0.0814 log2FC
27 | CTCGAGGATATCAAGATCTGGCCTCGGCATTATAAAAGGAACCTCTAGCTAGCCGACTCACTATAGGGATAATCGCCCTGAGCAAAGACC | 2.37 ± 0.0729 log2FC
28 | CTCGAGGATATCAAGATCTGGCCTCGGCGACTTAAAAGGAACCTCTAGCTAGCCGACTCACTATAGGGATAATCGCCCTGAGCAAAGACC | 0.297 ± 0.0744 log2FC
29 | CTCGAGGATATCAAGATCTGGCCTCGGCTGACTAAAAGGAACCTCTAGCTAGCCGACTCACTATAGGGATAATCGCCCTGAGCAAAGACC | -0.535 ± 0.11 log2FC
30 | CTCGAGGATATCAAGATCTGGCCTCGGCTTTTTAAGCGGAACCTCTAGCTAGCCGACTCACTATAGGGATAATCGCCCTGAGCAAAGACC | 0.814 ± 0.0936 log2FC
31 | CTCGAGGATATCAAGATCTGGCCTCGGCCCAATAAAAGGAACCTCTAGCTAGCCGACTCACTATAGGGATAATCGCCCTGAGCAAAGACC | 2.95 ± 0.095 log2FC
32 | CTCGAGGATATCAAGATCTGGCCTCGGCTTTTTACCCGGAACCTCTAGCTAGCCGACTCACTATAGGGATAATCGCCCTGAGCAAAGACC | -0.11 ± 0.103 log2FC
33 | CTCGAGGATATCAAGATCTGGCCTCGGCATTTTAGCGGGAACCTCTAGCTAGCCGACTCACTATAGGGATAATCGCCCTGAGCAAAGACC | 0.146 ± 0.1 log2FC
34 | CTCGAGGATATCAAGATCTGGCCTCGGCGTTTTAGGGGGAACCTCTAGCTAGCCGACTCACTATAGGGATAATCGCCCTGAGCAAAGACC | 1.59 ± 0.0927 log2FC
35 | CTCGAGGATATCAAGATCTGGCCTCGGCTTCGTAAAAGGAACCTCTAGCTAGCCGACTCACTATAGGGATAATCGCCCTGAGCAAAGACC | 1.86 ± 0.0804 log2FC
36 | CTCGAGGATATCAAGATCTGGCCTCGGCATTTTAACGGGAACCTCTAGCTAGCCGACTCACTATAGGGATAATCGCCCTGAGCAAAGACC | 1.87 ± 0.0803 log2FC
37 | CTCGAGGATATCAAGATCTGGCCTCGGCCTTTTAGCCGGAACCTCTAGCTAGCCGACTCACTATAGGGATAATCGCCCTGAGCAAAGACC | -0.235 ± 0.0913 log2FC
38 | CTCGAGGATATCAAGATCTGGCCTCGGCCTTTTATCCGGAACCTCTAGCTAGCCGACTCACTATAGGGATAATCGCCCTGAGCAAAGACC | 0.939 ± 0.078 log2FC
39 | CTCGAGGATATCAAGATCTGGCCTCGGCGTTCTAAAAGGAACCTCTAGCTAGCCGACTCACTATAGGGATAATCGCCCTGAGCAAAGACC | -0.197 ± 0.0802 log2FC
